This note sets out measurements from PubChem BioAssay (NCATS).

A short description of test [1]: Cell Viability - BJ (AID 421; calls by dose curve;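 also: potency is read from the fitted curve at half-maximal effect; cells exposed to compound for 40 hours at 37 °C before readout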). To be noted: BJ fibroblast viability, qHTS. Put shortly: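 Normal human BJ foreskin fibroblasts, 1500/well in complete medium, treated 40 hr at 37 °C. Cellular ATP by CellTiter-Glo luminescence; normalized to DMSO and 100 uM tamoxifen, AC50 from Hill fit.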
A general note: Quantitative high-throughput screening tests each substance at several concentrations.

Test [2] can be described thus: Cell Viability - MRC5 (AID 434; calls by dose curve;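 also: potency is read from the fitted curve at half-maximal effect; potency reflects cytotoxicity seen as loss of intracellular ATP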). To be noted: MRC5 lung fibroblast viability, qHTS. Put shortly: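 MRC5 normal human lung fibroblasts, 1500 cells/well, exposed to compound for 40 hr at 37 C. Cellular ATP was read by CellTiter-Glo luminescence; data normalized to DMSO and 100 uM tamoxifen, with AC50 from Hill fits.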
Test [3] deals with Mitogen-activated protein kinase 10 (Mus musculus) (UniProt Q61831). Briefly: JNK3 AlphaScreen Assay (AID 530; active = well fitted curve in either direction with a large enough effect, not every such curve was filed as active;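 also: kinase came from lysate of stimulated human HepG2 cells; signal reports phosphorylation of biotinylated GST-cJun 1-79 at Ser73 with 10 µM ATP; % is scaled to controls: 0 for no effect and ±100 for the full control effect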). Put shortly: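 Pre-activated (IL-1β/TNFα) JNK3 in HepG2 lysates phosphorylates biotin-GST-cJun(1-79), 10 uM ATP; anti-phospho-cJun(Ser73) AlphaScreen read at room temperature, pH 7.6 Tris buffer. Compounds pre-incubated 15 min as titrations.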
For orientation: In Alpha technology, singlet oxygen from a donor bead excites a nearby acceptor bead.

Test [4] is described as follows: Cell Viability - N2a (AID 540).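 Also: plate controls were DMSO alone for no effect and tamoxifen control for full effect; nearly all actives have a fitted effect of over 45% in size.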 As to conditions: N2a mouse neuroblastoma cell viability; activity change, negative = cytotoxicity: at 92.2 µM (top of the series). In outline:
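Luminescent ATP signal (CellTiter-Glo, 20 min at room temperature) served as the viability read-out after N2a cells were treated with compounds for 40 hours at 37 °C. Concentration-response data were fitted to the Hill equation for AC50.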

Test [5] can be described thus: Cellular Toxicity (caspase-3) HepG2 (AID 654).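 Also: cells exposed to compound for 16 hours before reading; 0% = DMSO alone and 100% = caspase signal from 100 µM tamoxifen.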 Put shortly:
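Cells plated 5 hr at 37 °C, compound added, incubated 16 hr at 37 °C. Caspase-Glo 3/7 reagent followed, 20 min at room temperature, then luminescence read. Activation scored as signal increase; AC50 from Hill fit.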

Test [6] can be described thus: Cellular Toxicity (caspase-3) BJ (AID 658).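 Also: 0% = DMSO basal and 100% = 10 µM staurosporine.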 Put shortly: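 BJ human foreskin fibroblasts, 1000 cells/well, treated 16 hours at 37 °C in complete medium; caspase 3/7 activity by Caspase-Glo luminescence after 1 hr at room temperature. Normalized to DMSO and 10 uM staurosporine; AC50 from Hill fits.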
Test [7] can be described thus: Cellular Toxicity (caspase-3) MRC-5 (AID 659).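 Also: 0% = DMSO basal and 100% = 10 µM staurosporine.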 Put shortly: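 MRC-5 human normal lung fibroblasts, 1500 cells/well, treated 16 h at 37 °C in complete medium. Caspase 3/7 measured by Caspase-Glo luminescence after 1 h at room temperature. Normalized to DMSO and 10 uM staurosporine; AC50 from Hill fit.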
Test [8] in a line: Cellular Toxicity (caspase-3) Hek293 (AID 664).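 Also: cells exposed to compound for 16 h at 37 °C before readout.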 As to conditions: HEK293 caspase-3 activation, DMSO = 0%, 100 µM tamoxifen = 100%; at 92.2 µM (top of the series). Put shortly:
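Cells plated, 5 hr at 37 °C; compounds added; 16 hr at 37 °C; Caspase-Glo 3/7 reagent, 20 min RT; luminescence read. Activation expressed relative to DMSO and 100 uM tamoxifen, AC50 by Hill model.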

The nature of test [9]: Cellular Toxicity (caspase-3) N2a (AID 665).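 Also: compound exposure lasted 16 h at 37 °C before readout.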 In outline: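 N2a cells, 1500/well, 5 h settle at 37 °C; cpd 16 h, 37 °C; Caspase-Glo 3/7, 1 h RT; luminescence. Norm: DMSO = 0, 10 uM staurosporine = 100%. AC50, Hill fit.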
Test [10] is described as follows: Cellular Toxicity (caspase-3) NIH 3T3 (AID 666).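 Also: caspase signal read after 16 h compound exposure; 0% = DMSO basal and 100% = 100 µM tamoxifen stimulation.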 In outline: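 Luminescence from aminoluciferin released by caspase-3/7 cleavage of a peptide substrate served as read-out. Mouse fibroblast NIH 3T3 cells were exposed to compounds over a concentration range for 16 hours, and AC50 values came from standard Hill modelling.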
The target in test [11] is Cytochrome P450 3A4 (Homo sapiens) (UniProt P08684). Kind of test: qHTS Assay for Inhibitors and Substrates of Cytochrome P450 3A4 (AID 884). Also: % is scaled to controls: 0 for no effect and ±100 for the full control effect; nearly all actives have a fitted effect of over 50% in size. In outline:
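20 nM human CYP3A4 with 25 uM Luciferin-PPXE (at KM) in 200 mM KPO4, preincubated 10 min with compound; NADPH regeneration started a 60 min RT reaction. Luciferin detected by luminescence, normalized to 57 uM ketoconazole as full inhibition.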

The nature of test [12]: MultiTox-Fluor Cytotoxicity Assay - LYMP1-001 - Dead Cells (AID 946).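 Also: 0% = DMSO and 100% = tetraoctylammonium bromide.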 Put shortly: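 LYMP1-001 lymphoblastoid cells (2500/well) treated 16 h at 37 C. Dead-cell protease cleavage of bis-AAF-R110 read at Ex/Em 485/520. Normalized to DMSO and 15 uM tetraoctylammonium bromide; AC50 from Hill fits.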
Test [13] is described as follows: MultiTox-Fluor Cytotoxicity Assay - LYMP1-002 - Live Cells (AID 955). Also: % is scaled to controls: 0 for no effect and ±100 for the full control effect. In outline: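 Read-out is live-cell protease activity (cell-permeant GF-AFC substrate, fluorescence Ex/Em=405/510), where a decrease indicates acute toxicity. Human lymphoblastoid cells were treated 16 hours at 37 C in a concentration series, and AC50 values came from standard Hill modelling.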

The nature of test [14]: MultiTox-Fluor Cytotoxicity Assay - LYMP1-003 - Dead Cells (AID 961).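 Also: 0% = DMSO and 100% = tetraoctylammonium bromide; nearly all actives have a fitted effect of over 70% in size.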 Put shortly: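 LYMP1-003 human lymphoblastoid cells (2500/well) exposed to compound 16 h at 37 C in complete medium; dead-cell protease read with bis-AAF-R110 fluorescence (Ex/Em 485/520) after 60 min at room temperature. Normalized to DMSO and 15 uM tetraoctylammonium bromide; AC50 from Hill fit.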
The nature of test [15]: MultiTox-Fluor Cytotoxicity Assay - LYMP1-003 - Live Cells (AID 962).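 Also: 0% = DMSO only and full loss = 92 µM tetraoctylammonium bromide; cytotoxic hits lower the live-cell protease signal.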 Put shortly: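 qHTS, 1536-well; 2500 cells/well LYMP1-003; 5 hr 37 C settle; cpd 16 hr 37 C; MultiTox-Fluor reagent 60 min RT; live-cell protease fluor. 405/510; Hill-fit AC50; tetraoctylammonium bromide pos. ctrl.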
A short description of test [16]: Cell Viability - LYMP2-026 (AID 989).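 Also: cells exposed to compound for 24 h at 37 °C; % is scaled to controls: 0 for no effect and ±100 for the full control effect; nearly all actives have a fitted effect of over 50% in size.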 Put shortly: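 Luminescent ATP signal (CellTiter-Glo, 30 min room temperature) measures viable lymphoblastoid cells after 24 hr compound treatment at 37 C. Decreased ATP reflects acute toxicity; AC50 values come from Hill-equation modeling.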
A short description of test [17]: Cell Viability - LYMP1-002 - Assay at 24 hr (AID 993). Also: % is scaled to controls: 0 for no effect and ±100 for the full control effect. Put shortly:
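Cells plated 2500/well, 5 hr 37 C; compounds added, 24 hr 37 C; CellTiter-Glo added, 30 min RT; luminescence read. Tetraoctylammonium bromide positive control. Hill-equation AC50.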

The nature of test [18]: qHTS assay for small molecule agonists of retinoid X receptor alpha signaling (AID 588544). To be noted: HEK293T RXRa-UAS-bla, beta-lactamase reporter, 18 h; 530 nm emission.
The target of test [19] is Peroxisome proliferator-activated receptor alpha (Homo sapiens) (UniProt Q07869). Briefly: qHTS assay for small molecule agonists of the peroxisome proliferator-activated receptor alpha (PPARalpha) signaling pathway (AID 651778). Also: % of control where 0% means no effect. As to conditions: PathHunter PPARalpha complementation, chemiluminescence, 6 h; stronger effect = higher value. Put shortly: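 Enzyme-fragment complementation assay in which ligand-bound PPARalpha translocates and forms an active enzyme that generates chemiluminescence. Cells were plated overnight, exposed to compound for 6 hr at 37 C, and then given detection reagent for 60 min at room temperature.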
Chain of Peroxisome proliferator-activated receptor alpha (Homo sapiens) (Q07869 whole entry, looked up, the tested form may be a part): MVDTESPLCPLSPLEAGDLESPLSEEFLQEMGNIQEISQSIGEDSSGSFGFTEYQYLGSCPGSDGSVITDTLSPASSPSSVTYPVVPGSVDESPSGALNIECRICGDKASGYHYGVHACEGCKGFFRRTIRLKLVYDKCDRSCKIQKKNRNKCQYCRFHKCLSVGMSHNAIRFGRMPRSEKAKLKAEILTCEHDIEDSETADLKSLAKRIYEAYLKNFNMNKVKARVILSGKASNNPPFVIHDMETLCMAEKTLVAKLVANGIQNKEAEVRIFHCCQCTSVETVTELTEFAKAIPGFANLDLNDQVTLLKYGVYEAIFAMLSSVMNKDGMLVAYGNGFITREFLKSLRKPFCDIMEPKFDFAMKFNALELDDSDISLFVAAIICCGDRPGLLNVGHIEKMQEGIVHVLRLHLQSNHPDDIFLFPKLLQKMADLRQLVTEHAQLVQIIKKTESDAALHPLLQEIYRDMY

Test [20] in a line: qHTS assay for cell viability of the p53RE-bla HCT-116 cell line (AID 743292). Also: % is scaled to controls: 0 for no effect and ±100 for the full control effect; nearly all actives have a fitted effect of over 55% in size. In outline: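 CellSensor p53RE-bla HCT-116 cells (4,000/well) pre-incubated 5 h at 37 C, then exposed to compounds in DMSO for 16 h at 37 C. Viability read as ATP content by CellTiter-Glo luminescence after 30 min at room temperature.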

Results filed as inconclusive are left out. Calls of active or inactive are those of the source. Unless noted, calls follow the shape of the dose curve; as a rule, active = well fitted curve in the direction sought with a large enough effect; inconclusive = small, poorly fitted or top-dose-only effect, or another doubt; inactive = no such curve, though single readings can be large; an effect the other way counts as inactive or inconclusive.

Chain of Cytochrome P450 3A4 (Homo sapiens) (P08684 whole entry, looked up): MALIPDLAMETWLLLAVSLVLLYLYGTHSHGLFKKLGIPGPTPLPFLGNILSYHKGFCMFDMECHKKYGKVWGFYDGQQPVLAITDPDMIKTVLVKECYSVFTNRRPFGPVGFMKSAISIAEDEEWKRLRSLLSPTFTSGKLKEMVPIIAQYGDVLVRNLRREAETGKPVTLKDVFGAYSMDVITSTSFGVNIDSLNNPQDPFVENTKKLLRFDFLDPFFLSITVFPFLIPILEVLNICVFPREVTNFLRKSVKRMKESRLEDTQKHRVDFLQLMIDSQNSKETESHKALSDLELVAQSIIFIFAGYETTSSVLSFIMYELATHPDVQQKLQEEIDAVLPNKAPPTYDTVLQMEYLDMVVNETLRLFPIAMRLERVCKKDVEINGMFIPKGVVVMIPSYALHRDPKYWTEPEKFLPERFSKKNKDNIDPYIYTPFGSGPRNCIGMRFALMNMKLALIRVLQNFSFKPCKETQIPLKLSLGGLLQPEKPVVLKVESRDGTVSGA

As to `C=CCO`, the Potency in test [1] and in test [2] was > 92 µM (inactive) throughout. Further, the Potency entry in test [3], in test [4], in test [10], in test [11], in test [14] and in test [16] was “inactive” throughout. The Potency result in [17] and in [20] was “inactive” each time. For the same molecule, the molecule was called inactive in test [5], in test [6], in test [7], in [9], in [12] and in [13]. Also, the result in test [15] was inactive. For the same molecule, the caspase-3 activation in test [8] was 0.437% (inactive). In addition, the results for the max response in [18] and in test [19] were -10.3% and -7.9% (inactive), respectively.

Consider `CCN(CC)N=O`, for which the Potency in [1] and in test [2] was > 92 µM (inactive) each time. In addition, the Potency result in test [3], in [4], in test [10], in [11], in [14] and in [16] was “inactive” each time. Also, the Potency entry in test [17] and in [20] was “inactive” each time. In addition, the result in test [5], in test [6], in test [7], in test [9], in test [12] and in [13] was inactive. The call in test [15] was inactive. Besides, in [8], the caspase-3 activation was 1.39% (inactive). Moreover, the max response in [18] was -8.19%; in test [19], 2.1% (inactive).

In the case of `CN(C)N=O`, the Potency in test [1] and in test [2] was > 92 µM (inactive) in each case. Besides, the Potency entry in test [3], in [4], in test [10], in [11], in test [14] and in test [16] was “inactive” throughout. In addition, the Potency result in [17] and in test [20] was “inactive” each time. Further, the call in test [5], in [6], in test [7], in [9], in test [12] and in test [13] was inactive. Moreover, in test [15], the result was inactive. For the same molecule, the caspase-3 activation in test [8] is 5.49% (inactive). The max response was -8.99% in test [18] and 0.541% (inactive) in test [19].

Regarding `N#CCCC#N`, the Potency in [1] and in test [2] was > 92 µM (inactive) in each case. Besides, the Potency result in test [3], in test [4], in test [10], in test [11], in test [14] and in test [16] was “inactive” throughout. In addition, the Potency result in test [17] and in test [20] was “inactive” throughout. Moreover, the outcome in test [5], in [6], in test [7], in test [9], in test [12] and in test [13] was inactive. The molecule was classed as inactive in [15]. Also, in test [8], the caspase-3 activation is 1.14% (inactive). In addition, the max response in [18] was -20.2%; in test [19], -2.27% (inactive).

With `CN(C)c1ccccc1`, the Potency in test [1] and in test [2] was > 92 µM (inactive) throughout. Moreover, the Potency entry in test [3], in [4], in [10], in test [11], in [14] and in test [16] was “inactive” each time. In addition, the Potency entry in test [17] and in test [20] was “inactive” throughout. The outcome in test [5], in test [6], in test [7], in test [9], in test [12] and in test [13] was inactive. Also, the outcome in test [15] was inactive. The caspase-3 activation in test [8] is -0.669% (inactive). In addition, the max response was -3.38% in [18] and -1.79% (inactive) in [19].
